Giardia FBPA inh: qHTS Assay for Inhibitors of Fructose-1,6-bisphosphate Aldolase from Giardia Lamblia; A8B2U2; purified Giardia FBPA; Potency, µM (series often up to 59.6 µM), without a hit: top-dose activity, negative = inhibition, most hits filed as inhibitors; 290,000 tested, 0.71% active; further: nearly all actives have a fitted effect of over 55% in size
Target sequence (A8B2U2 whole entry, looked up): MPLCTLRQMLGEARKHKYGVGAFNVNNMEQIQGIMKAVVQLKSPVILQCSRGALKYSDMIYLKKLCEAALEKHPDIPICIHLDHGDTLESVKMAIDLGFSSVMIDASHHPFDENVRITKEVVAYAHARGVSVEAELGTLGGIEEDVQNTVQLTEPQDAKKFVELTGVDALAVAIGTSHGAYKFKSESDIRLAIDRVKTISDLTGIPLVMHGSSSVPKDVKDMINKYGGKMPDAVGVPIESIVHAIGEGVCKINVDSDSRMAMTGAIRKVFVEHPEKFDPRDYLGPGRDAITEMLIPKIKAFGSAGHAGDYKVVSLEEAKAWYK
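Giardia FBPA (40 nM reagent) was preincubated 10 min at RT with compound (up to 57.5 uM final), then substrate plus GAPDH/TPI/NAD/arsenate coupling system with diaphorase/resazurin was added; resorufin fluorescence (525/598 nm) was read after 20 min.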
LmPK inhibitor: qHTS Assay for Inhibitors of Leishmania Mexicana Pyruvate Kinase (LmPK). purified LmPK, Kinase-Glo ATP luminescence, 1 h. Q27686. 290,000 tested, 0.37% active. Potency, µM (series often up to 57.5 µM), inactives show at the highest dose activity change, negative = inhibition, hits mostly inhibitors
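In 50 mM imidazole pH 7.2 with 7 mM MgCl2, LmPK (0.1 nM) turned over PEP (0.5 mM) and ADP (0.1 mM) for 1 h at room temperature. Luciferase read-out of ATP.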
RE007 growth inh: qHTS Assay for Inhibitors of the HIV-1 protein Vpr; S. pombe RE007 Vpr strain, BacTiter-Glo ATP luminescence, 24 h; Potency, µM (top dose mostly 92.2 µM), for inactives: top-dose activity change, negative = less growth, hits mostly inhibitors; 360,000 tested, 0.21% active; AID 651644, 2012; active means well fitted falling curve with a large enough effect; inconclusive means small, poorly fitted or top-dose-only effect; inactive means no such curve, though single readings can be large or run the other way; further: nearly all actives have a fitted effect of over 50% in size
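Fission yeast strain RE007, carrying one chromosomally integrated HIV-1 vpr copy, was seeded at OD 0.01 in PMG+AL medium with 23 nL pinned compound. After 24 h at 30 °C and 99% humidity, viability was read by BacTiter-Glo luminescence.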
TbPYK inhibitor: qHTS of Trypanosoma Brucei Inhibitors; Potency, µM (top dose mostly 76.8 µM), for inactives: top-dose activity, negative = inhibition, most hits filed as inhibitors; 410,000 tested, 0.12% active; TbPYK enzyme, Kinase-Glo Plus ATP luminescence, 45 min; AID 624173, 2012; pyruvate kinase (Trypanosoma brucei), Q57TT1; further: nearly all actives have a fitted effect of over 50% in size
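Assay buffer: 50 mM TEA pH 7.2, 100 mM KCl, 10 mM MgCl2, 0.05% BSA, 0.01% Tween-20. Pyruvate kinase from T. brucei plus substrate met compound, then ADP (130 uM final). Luminescence was read post 45 min RT.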
Numbers without * were called inactive; ? = inconclusive; . = no result given; ! = not confirmed by another sample; [ ] = remark or other dose. Rows were chosen to be rich in hits. Some 0.95% of all compounds tested hit in one or more screens of this group. Unless noted, the call rests on the fitted dose curve; in most records, active means well fitted curve in the direction sought with a large enough effect; inconclusive means small, poorly fitted or top-dose-only effect, or another doubt; inactive means no such curve, though single readings can be large; an effect the other way counts as inactive or inconclusive. On the % scale 0 is the no-effect control and ±100 the full control effect; potency means the concentration at half of the fitted maximal effect.

SMILES | Giardia FBPA inh | LmPK inhibitor | RE007 growth inh | TbPYK inhibitor
COc1ccc(CCNC(=O)c2ccccc2NS(=O)(=O)c2c(F)cccc2F)cc1 | 16% | -2% | -1% | -8%
CSc1ccccc1NC(=O)Nc1ccccc1 | -9% | ? | -19% | -3%
Cc1oc2ccc(O)c(CN3CCN(C)CC3)c2c1C(=O)Nc1ccc(C(C)C)cc1 | . | . | . | -2%
COc1cc2c(cc1/C=C/[N+](=O)[O-])OCO2 | 3% | -5% | 14µM* | -7%
COc1ccc(NC(=O)C=C(C)C)cc1Cl | -3% | 16µM* | -26% | -12%
C[C@@]12CC[C@@H]3c4ccc(O)cc4CC[C@H]3[C@H]1CC[C@H]2O | -4%[21.7 µM] | . | . | .
COc1ccc(OC)c(-n2c(-c3cc(-c4ccc(F)cc4)n[nH]3)n[nH]c2=S)c1 | 3% | 14µM* | -14% | ?
CC1[C@H]2Cc3ccc(O)cc3[C@]1(C)CCN2C (stereo partly specified) | . | . | 0% | 5%
CC(C)CSC1=NSC2=NC(=O)/C(=C\c3coc4ccccc4c3=O)C(=N)N12 | -4% | 4% | -1% | -7%
CSC1=NSC2=NC(=O)/C(=C\c3coc4ccccc4c3=O)C(=N)N12 | 7% | 5% | 28µM* | -8%
CCc1ccc(NC(=O)c2noc3c2CCCCC3)cc1 | 3% | -1% | 18% | -6%
CNC(=O)COC(=O)c1ccc(-c2nc3ccccc3s2)s1 | 0% | 14µM* | -14% | -27%
Fc1ccccc1/C=N/n1c(C2CCCCC2)n[nH]c1=S | 6% | -13% | 7% | ?
COc1ccc(N2C(=O)CC(N(C)CCc3ccc(OC)c(OC)c3)C2=O)cc1 (stereo unspecified) | 1% | 4% | 22µM* | 4%
Cc1nnc(N/N=C/c2cc([N+](=O)[O-])c(N3CCC(C)CC3)cc2N2CCC(C)CC2)n1N | 10µM* | 6% | 6% | 1%
Cc1ccc(-n2sc3ccccc3c2=O)cc1 | ? | 20µM* | 6.3µM* | 7.9µM*
COC(=O)[C@H](Cc1ccccc1)NC(=O)[C@]1(C)C[C@H]1[C@H](NC(=O)OCc1ccccc1)c1ccccc1 | -4% | . | . | .
O=Cc1ccc(-c2nc3ccccc3s2)o1 | -2% | 16µM* | -10% | -13%
Cc1ccc2c(c1)Cc1nc3ccccc3nc1-2 | -24% | 18µM* | ? | ?
CCn1c(=O)c2c(n3c(=S)[nH]nc13)-c1ccccc1CC21CCCCC1 | 5% | 14µM* | 0% | ?
CCOC(=O)COc1ccc(C(=O)c2ccccc2)c(O)c1 | 0% | 7% | 2% | -22%
CCC(=Nc1ccc(N)cc1)C1=C(O)C(C(=O)OC)C(C)(C)CC1=O (stereo unspecified) | 1.1µM* | -11% | 1% | 6%
S=c1[nH]nc(-c2ccccc2)n1C1C=CCCC1 (stereo unspecified) | -8% | 2.5µM* | 5% | 8.9µM*
Cc1ccc(NC2=C(NC(=O)c3ccccc3)C(=O)c3ccccc3C2=O)cc1Cl | ? | 7.1µM* | ? | ?
CCCCNC(=O)C1C(c2ccccc2)=Nc2ccccc2N1C(=O)c1ccc(C)cc1 (stereo unspecified) | . | . | 0% | .
SMILES | Giardia FBPA inh | LmPK inhibitor | RE007 growth inh | TbPYK inhibitor
COc1cccc(CN2CCN(Cc3ccco3)CC2)c1 | ? | -4% | -13% | -7%
Cc1ncoc1C(=O)Nc1ccc2c(c1)OCCO2 | -1% | 16µM* | -12% | -29%
C=C(C)Cn1c(SCC(=O)Nc2cc(C)ccc2C)nc2sc3c(c2c1=O)CCCC3 | . | . | . | 1%
CCN1CCN(c2ccc([N+](=O)[O-])cc2C=C2C(=O)NC(=O)NC2=O)CC1 | -17% | -6% | 1% | 22µM*
C[C@H](NC(=O)N1CCn2c1nc1ccccc12)C(=O)N1CCCCC1 | -12% | -1% | -5% | -15%
COC(=O)C1=C(C)NC(C)=C(C(=O)OC)C1c1ccccc1[N+](=O)[O-] | 7.9µM*! | -5% | 3%[18.4 µM] | ?
COC(=O)c1sccc1NC(=O)Nc1ccc(C(C)=O)cc1 | . | -25% | -26% | -16%
CNC(=O)c1cc(NC(=O)CCn2nc(-c3ccc(C)cc3)c3ccccc3c2=O)ccc1OC | 2% | -5% | -7% | 7%
C=CCc1c(C)[nH]c2c(OC)cccc2c1=S | -27% | 2µM* | 0% | ?
